Measurements as given in PubChem BioAssay AID2069 (Sanford-Burnham Center for Chemical Genomics, 2009).
Among all 1,200 compounds or so, about 210 (18%) were called active. Cut-off read from the data, not from the text of the source: active = inhibition above about 30%; inactive = the rest. Not all results are given here.

Assay: fluorescence readout artefact check – biochemical, HTRF, uHTS, artefact control for SUMOylation inhibitor project, confirmation (AID 2069)
Conditions: HTRF interference counterscreen, at 35 µM, stronger effect = higher value

SMILES	inhibition
Cc1[nH]n(-c2ccccc2)c(=O)c1C(C[N+](=O)[O-])c1ccc(Br)cc1 (stereo unspecified)	-5.3% (inactive)
CN(C)/C=N/c1nc2nccc(-c3cccnc3)n2n1	49.2% (active)
Cc1oc(-c2ccc(F)cc2)cc1-c1nn2c(-c3ccoc3C)nnc2s1	-3.45% (inactive)
N#CCCN(Cc1cccnc1)C(=S)NC1CC2C=CC1C2 (stereo unspecified)	-9.75% (inactive)
CCc1nn(CC(=O)NC(C)CCc2ccccc2)c(=O)c2cc3cc(F)ccc3n12 (stereo unspecified)	16.4% (inactive)
c1ccc2c3c(cc(N4CCOCC4)c2c1)OC1(N2CCOCC2)CCCCC1O3 (stereo unspecified)	16% (inactive)
CC(=O)c1ccc2cccc3c2c1N=CN3C	-3.4% (inactive)
Cc1ccc(NC2=CC(=O)C(=O)c3ccccc32)cc1	-12.4% (inactive)
N#C/C(=C\c1ccc(O)c(O)c1)C(=O)Nc1cccc2ncccc12	8.1% (inactive)
CCOc1ccc(/C=N/NC(=O)c2cc(-c3ccco3)nc3ccccc23)cc1	15.3% (inactive)
O=C(COc1ccc(Cl)cc1)Nc1nnc(-c2ccc3c(c2)CCCC3)o1	-7.05% (inactive)
O=c1c2ccccc2nc(COc2ccccc2)n1/N=C/c1cc([N+](=O)[O-])ccc1O	-7.1% (inactive)
N#Cc1c(N2CCCCC2)nc(N)c2c(N)nc(SCC(=O)O)cc12	14.9% (inactive)
O=S(=O)(c1ccc2nc(-c3ccco3)c(-c3ccco3)nc2c1)N1CCOCC1	30.4% (active)
Cc1ccc(Cn2cccc(NS(C)(=O)=O)c2=O)cc1	-3.15% (inactive)
CSc1nnc(SCc2nc3sc(C(=O)O)c(C)c3c(=O)[nH]2)s1	31.2% (active)
Cc1ccccc1NC(=O)Cn1c(O)c(N=NC(=O)c2ccccc2O)c2ccccc21	11.2% (inactive)
COc1ccc(C=Nc2cccc3ncccc23)cc1	-4.65% (inactive)
COCCn1c(N)c(C(=O)OCc2ccccc2)c2nc3ccccc3nc21	16% (inactive)
CCOC(=O)N1CCN(C(=O)c2cccn3c(=O)c4cc(Br)ccc4nc23)CC1	49.9% (active)
O=[N+]([O-])c1c(NCCO)cc(N2CCC3(CC2)OCCO3)c2nonc12	-10.3% (inactive)

SMILES	inhibition
CN1C(=O)c2cccc3c(S(=O)(=O)NCCc4ccccc4)ccc1c23	45% (active)
CC1=CC2(O)OCCN(CCO)C2=CC1=O (stereo unspecified)	4.6% (inactive)
CN(Cc1ccco1)C(=O)c1cc2c(s1)-c1ccc(Cl)cc1S(=O)(=O)C2	-9.15% (inactive)
CCCS(=O)(=O)c1c(S(=O)(=O)CCC)c2c(N)cccn2c1C(=O)c1ccc(Br)cc1	6.7% (inactive)
CC(C)=CCC1=C(OCC(=O)O)C(=O)c2ccccc2C1=O	-6.2% (inactive)
COc1cccc(-c2[nH]nc3c2C(c2ccsc2)C(C#N)=C(N)O3)c1 (stereo unspecified)	-11% (inactive)
COc1ccc(-c2cc(-c3ccccc3)n3ncnc3n2)cc1	53.7% (active)
Cc1[nH]n(-c2ccccc2)c(=O)c1C(c1cccc([N+](=O)[O-])c1)c1c(C)[nH]n(-c2ccccc2)c1=O	-11.2% (inactive)
O=C(NN1C(=O)/C(=C/C=C/c2ccco2)SC1=S)c1ccncc1	16.8% (inactive)
O=C(O)CSc1cc(C(=O)c2cc(F)ccc2O)cn2c(=O)c3c(-c4ccccc4)csc3nc12	28.9% (inactive)
COc1ccc(/C=C/c2cc(C(=O)O)c3ccccc3n2)cc1	68.2% (active)
COc1cc(NC(=O)c2cnc(N)s2)cc(C(=O)Nc2cccc(C(F)(F)F)c2)c1	8.1% (inactive)
Cc1[nH][nH]c(=O)c1C(c1c(C)[nH][nH]c1=O)c1cn(Cc2cccc3ccccc23)c2ccccc12	-32.7% (inactive)
COc1ccccc1NC(=O)Cn1c(O)c(N=NC(=O)c2ccccc2O)c2ccccc21	2.2% (inactive)
O=C1C=C(O)CC(c2ccco2)C1 (stereo unspecified)	5.85% (inactive)
CN(CCC#N)C(=O)COC(=O)c1c2c(nc3ccccc13)/C(=C/c1ccco1)CC2	36.5% (active)
CCOc1cc(NC(=S)NCc2ccco2)c(OCC)cc1NC(=O)CC	-7.1% (inactive)
CCc1cc2c(=O)nc3n(c2s1)Cc1ccccc1/C3=C(/O)c1cccc([N+](=O)[O-])c1	17% (inactive)
CCCCCc1c2c(cc(O)c1C(=O)O)OC(=O)c1c(cc(OC)cc1C(=O)CCCC)O2	11.2% (inactive)
CN1C(=O)c2cccc3c(S(=O)(=O)NCc4ccco4)ccc1c23	11.9% (inactive)
O=C(Nc1cccnc1)c1cc2cc(Br)ccc2oc1=O	-1.65% (inactive)

SMILES	inhibition
COc1ccc(-c2ccc(C(c3c(C)[nH][nH]c3=O)c3c(C)[nH][nH]c3=O)o2)c([N+](=O)[O-])c1	1.45% (inactive)
CCN(CC(=O)c1c(N)n(C)c(=O)n(C)c1=O)c1cccc2ccccc12	11.8% (inactive)
Cc1cccc(S(=O)(=O)C(C#N)c2nc3ccccc3nc2N2CC(C)OC(C)C2)c1 (stereo unspecified)	9.45% (inactive)
CCOC(=O)c1c(NC(=O)C2C3C=CC(CC3)C2C(=O)O)sc(C)c1CC (stereo unspecified)	0.4% (inactive)
COc1ccc(C2C3=C(CCCC3=O)Nc3c(-c4ccccc4)c(C)nn32)cc1 (stereo unspecified)	46.6% (active)
COC1=C(Nc2ccccc2OC)C(=O)c2ccccc2C1=O	-37.9% (inactive)
O=[N+]([O-])c1c(NCCO)cc(N2CCCCCC2)c2nonc12	22.4% (inactive)
O=C(Nc1ccccc1F)Nc1cc(S(=O)(=O)N2CCOCC2)ccc1N1CCCC1	6.3% (inactive)
Nc1nnc(CC(=O)N/N=C/c2cc([N+](=O)[O-])cc(Br)c2O)s1	30% (active)
COCC(C)N1C(=O)Cc2c1nc(N)c1c(N)nc(N3CCN(c4ccccc4F)CC3)c(C#N)c21 (stereo unspecified)	19.1% (inactive)
O=C(CN1C(=O)CSC1=O)Nc1ccc(C(=O)O)cc1	1.7% (inactive)
CCC(C)n1c(NC(=O)c2ccccc2)c(C#N)c2nc3ccccc3nc21 (stereo unspecified)	11.8% (inactive)
CCCCN1Cc2c(nc3cc(-c4ccco4)[nH]n3c2=O)C1=O	31.7% (active)
CCc1cccc(NC(=S)Nc2cccc3ccccc23)c1	2.95% (inactive)
O=C1N(c2ccc(Cl)c(Cl)c2)CN(Cc2ccccc2)CN1n1cnnc1	13.3% (inactive)
Cc1ccc(C(=O)c2c3ccc(N)cc3nn2CCC(N)=O)cc1	14.2% (inactive)
O=[N+]([O-])c1ccc(C=Nc2cccc3ccccc23)s1	5.6% (inactive)
COCCNC(=O)c1c(N)n(CCC2=CCCCC2)c2nc3ccccc3nc12	25.1% (inactive)
Cc1ccc(/C=C2\SC(=S)N(/N=C/c3cc([N+](=O)[O-])ccc3O)C2=O)o1	-7.65% (inactive)
